# Assay outcomes deposited in PubChem by National Center for Advancing Translational Sciences (NCATS).
# JMJD2A Tudor inh: JMJD2A Tudor domain (human) inhibition | AlphaScreen JMJD2A-Tudor / H3K4me3 peptide binding | actives 4.4% (n = 390,000) | Potency, µM (highest dose often 114 µM), usual class: inhibitors | O75164; note: nearly all actives have a fitted effect of over 50% in size
# G9a inh: blocks human histone lysine methyltransferase G9a | Q96KQ7 | G9a H3K9 monomethylation, AlphaScreen, 2 h | Potency, µM (top dose mostly 102 µM), hits mostly inhibitors | actives 8.8% (n = 350,000) | AID 504332; note: nearly all actives have a fitted effect of over 75% in size
#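 Methyltransferase reactions run at room temperature for 2 h (20 nM enzyme, 500 nM biotin-H3K9 peptide, 20 uM SAM) after a 15 min compound preincubation; product detected by AlphaScreen beads and anti-H3K9me1 antibody.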
# BAZ2B inh: blocks human BAZ2B. AID 504333. AlphaScreen BAZ2B-H3K14Ac peptide displacement. actives 4.4% (n = 360,000). Potency, µM (series often up to 114 µM), actives largely listed as inhibitors. Q9UIF8; note: nearly all actives have a fitted effect of over 60% in size
#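 In this displacement format the biotinylated H3(5-23) peptide acetylated at Lys14 serves as ligand at 50 nM, with BAZ2B at 50 nM in PBS pH 7.4 containing 0.01% Tween-20. Donor and acceptor beads are 10 ug/mL final.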
# Six1-Eya2 blk: inhibitors of human Six1/Eya2 interaction; AID 651725; AlphaScreen GST-Six1/His-Eya2 binding, biochemical; hits give low values; activity change, % (test concentration not listed); actives 0.56% (n = 360,000); in the data active = activity change below about -65%; inconclusive = mostly about -30% to -63%
#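 AlphaScreen luminescence read after one hour at 37 °C in darkness. Pin-transferred compounds met GST-Six1 and His-Eya2 protein (5X stock 250 nM/500 nM) plus glutathione donor and Ni-chelate acceptor beads (5X, 50 ug/mL).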
# HP1b binding inh: blocks HP1-beta chromodomain binding to methylated histone tails; actives 0.56% (n = 390,000); AlphaScreen HP1-beta / biotin-H3K9me3 peptide binding; Potency, µM (top dose mostly 114 µM), hits mostly inhibitors; AID 540317; note: nearly all actives have a fitted effect of over 70% in size
#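 AlphaScreen: HP1-beta (50 nM) preformed 30 min with biotin-H3(1-18)K9me3 peptide (50 nM) in PBS pH 7.4, 0.01% Tween-20. Compound added for 30 min at RT, then streptavidin donor/nickel chelate acceptor beads (10 ug/mL) for 30 min.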
# CtBP-E1A inh: blocks the CtBP interaction with E1A | AlphaScreen GST-E1A/His-CtBP binding, 1536-well; hits give low values | activity change, % (no concentration beside the values) | actives 0.49% (n = 340,000) | AID 651724; in the data active = activity change below about -65%; inconclusive = mostly about -30% to -63%
#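 Protein mix (5X: 125 nM each GST-E1A, His-CtBP) was incubated with pinned compound 2 h at 37 deg C in dark, in 50 mM Tris pH 8.0 buffer with 300 mM NaCl. Glutathione donor and nickel acceptor beads followed; AlphaScreen signal read after 1 h.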
# A number is an active result; - = inactive; ? = inconclusive; . = no result given; ! = not confirmed by another sample; [ ] = dose if it differs, or a comment. Shown are actives, neighbours in structure and some others; about 10% of the full set was active somewhere. Unless noted, calls come from the whole dose curve; as a rule, active = well fitted inhibition curve with a large enough effect; inconclusive = small, poorly fitted or top-dose-only effect; inactive = no such curve, though single readings can be large or run the other way.
SMILES,JMJD2A Tudor inh,G9a inh,BAZ2B inh,Six1-Eya2 blk,HP1b binding inh,CtBP-E1A inh
COc1ccc(Br)cc1CNC(C)c1ccccc1 (stereo not drawn),-,-,-,-,-,-
N=c1c2c(-c3ccccc3)c(-c3ccccc3)n(Cc3ccco3)c2ncn1Cc1ccccc1,-,-[12.7 µM],45µM,-,-,-
Cc1ccc(CCNC(=O)c2ccc(CSc3nc4ccncc4n3Cc3ccc(F)cc3)cc2)cc1,-,-,-,.,-,.
O=C(NCc1ccccn1)c1nc(-c2cccs2)no1,-,28µM,-,-,-,-
Cc1ccc(-c2cn3c(n2)sc2cc(C(=O)NC4CCCCCC4)ccc23)cc1,-,-,?,.,-,.
CC(C)c1nc2ccc(C(=O)NCCCN3CCN(c4cccc(Cl)c4)CC3)cc2o1,-,-,-,.,-,.
C[C@@H]1CC2C3CCC4=CC(=O)C=CC4(C)[C@@]3(F)[C@@H](O)CC2(C)[C@@]1(O)C(=O)CO (stereo partly drawn),.,2.51µM,.,.,.,.
Cc1ccc(S(=O)(=O)c2nc(-c3cccs3)oc2N2CCC(C)CC2)cc1,?,?,?,.,-,.
CN1C(=S)SC(N(O)C(=O)Nc2cccc3ccccc23)C1(C)C (stereo not drawn),-,45µM,-,-,-,-
O=[N+]([O-])c1cc(/C=N/N/C(=N/c2ccccn2)c2ccccn2)ccc1O,79µM,50µM,32µM,-86,-,?
O=C(Oc1cccc2cccnc12)c1cccc(-n2cnnn2)c1,-,5.62µM,?,-,-,-
C=CCc1ccccc1OCCn1c(C2CC(=O)N(Cc3ccc(F)cc3)C2)nc2ccccc21 (stereo not drawn),-,-,-,.,-,.
O=C(CSc1ccsc1[N+](=O)[O-])NCc1ccccc1,-,50µM,?,-,-,-
CCOC(=O)c1c(C)[nH]c(CCC(=O)NCc2cc(OC)c(OC)c(OC)c2)c1C,-,-,-,.,-,.
CCOc1ccc(/C=C2\SC(=S)N(CC(=O)Nc3ccccn3)C2=O)cc1,-,?,-,-,-,-
O=C(O)c1cccc(NC(=O)C2C3C=CC(C3)C2C(=O)O)c1 (stereo not drawn),-,50.1µM,-,-,-,-
CN(Cc1ccccc1)C1CCN(Cc2ccccc2[N+](=O)[O-])CC1,11.2µM,17.8µM,20µM,-,?,-
Cn1c(CNC(=O)c2ccccc2)nnc1SCC(=O)Nc1nccs1,11µM,-,-,-,-,-
CCN(c1ccc(NC(=O)COC(=O)C2CCN(c3ccc(C(F)(F)F)cn3)CC2)cc1)C(C)C,10µM,.,.,?,?,?
COc1ccc(C(=O)COC(=O)c2ccccc2O)c(OC)c1,?,-,50.1µM,-,-,-
Cc1c(NC(=O)CSc2ccc(Cl)cc2)c(=O)n(-c2ccccc2)n1C,-,?,-,-,-,.
O=S(=O)(c1ccccc1Br)N(Cc1ccccc1)Cc1ccco1,-,.,.,.,-,.
O=C(Nc1ccc2nccnc2c1)N1CCCCCC1,-,.,.,.,-,.
CCOc1ccc(Cn2c(CNS(=O)(=O)c3ccc([N+](=O)[O-])cc3)nc3cccnc32)cc1,-,-,-,.,-,.
O=C(N/N=C1/CCS(=O)(=O)c2ccc(F)cc21)c1ccccn1,12.6µM,-,20µM,?,-,?
SMILES,JMJD2A Tudor inh,G9a inh,BAZ2B inh,Six1-Eya2 blk,HP1b binding inh,CtBP-E1A inh
COc1ccc(-c2cc3nc(C)c(CCC(=O)N4CCN(c5ccc(F)cc5)CC4)c(C)n3n2)c(OC)c1,-,?,-,.,-,.
Cc1cnc(N2C(=O)c3ccc([N+](=O)[O-])cc3C2=O)s1,?,56µM,-,-,-,-
COc1ccc(C(=O)Nc2ccc(N3CCN(Cc4ccccc4)CC3)cc2)cc1,-,-,-,-,-,-
Cc1cccc(-c2nn3c(=O)cc(CN4CCN(C(=O)c5ccccc5Br)CC4)nc3s2)c1,-,-,-,.,-,.
Cc1csc(N/N=C/c2ccc(O)c([N+](=O)[O-])c2)n1,45µM,14µM,4.5µM,?,?,?
C#CCOCCOCCOCCNc1nc(N2CCN(C(=O)[C@H]([C@@H](C)CC)n3cc([C@@H](N)CC(C)C)nn3)CC2)nc(N2CCN(C(=O)[C@H](Cc3cc4ccccc4[nH]3)n3cc([C@@H](N)C(C)CC)nn3)CC2)n1 (stereo partly drawn),.,-[12.7 µM],50µM,.,.,.
O=C(c1ccc(N2CCOCC2)nc1)N1CCOCC1,-,-,-,-,-,-
COc1ccc(CNC(=O)Cc2ccc(NC(=O)N3CCCCc4ccccc43)cc2)cc1,-,-,-,.,-,.
Cc1ccc(-c2nc(S(=O)(=O)c3ccccc3)c(SCC(=O)NCC3CCCO3)o2)cc1 (stereo not drawn),-,35µM,-,-,-,-
Cc1cc(C)c(S(=O)(=O)N2CCC(N3CCN(Cc4ccc(F)cc4)C(=O)C3=O)CC2)c(C)c1,-,-[12.7 µM],-,.,-,.
CCSc1nn(CC(=O)Nc2cccc(Cl)c2)c(N)c1S(=O)(=O)c1ccc(OC)cc1,-,-,-,.,-,.
CC1CC(NC(=O)Cc2ccc(Br)cc2)CC(C)(C)C1 (stereo not drawn),40µM,-,-,-,-,-
COCc1cc(C)nc2c1C(=O)NC(c1ccc(Br)cc1)N2Cc1ccccc1 (stereo not drawn),-,-,-,.,-,.
O=C(O)CC/C(=C\c1ccc(N2CCCC2)c([N+](=O)[O-])c1)c1nc2ccccc2s1,-,12.6µM,39.8µM,?,?,-
O=S(=O)(c1ccccc1)c1nc(-c2ccco2)oc1NCCN1CCOCC1,-,?,-,-,-,-
COc1cc(OC)cc(-c2n[nH]c(=S)n2-c2cc(OC)ccc2OC)c1,7.94µM,?,-,-,-,-
CCOC(=O)c1c(NC(=O)c2cc(-c3cccc(O)c3)on2)sc(C(C)=O)c1C,-,?,?,-,-,-
CCOC(=O)c1cccc(NC(=O)Cn2ncc3c(=O)oc4ccccc4c32)c1,-,-,.,.,-,.
COC(=O)c1ccc(C2C(C(=O)c3ccc(C)o3)=C(O)C(=O)N2c2cc(C)on2)cc1 (stereo not drawn),-,50µM,-,-,-,-
Cc1ccc(NC(=O)CSc2nccn2Cc2ccco2)cc1Cl,?,-,?,.,-,.
Cc1noc(C)c1CSc1nnc(-c2ccccc2F)n1CCc1ccccc1,-,40µM,-,-,-,-
Cc1cc(/C=C2\SC(=S)NC2=O)c(C)n1-c1ccc(O)cc1,-[11.4 µM],.,40µM,-,?,-
COc1ccc(CN(CCCN)c2ccc(Br)cn2)cc1,-,.,.,.,-,.
CCOC(=O)C1CCCN(c2ncnc3c2nnn3C)C1 (stereo not drawn),-,-,-,.,-,.
CCOC(=O)C1(C)C=C(Nc2ccc(OC)cc2)C(=O)N1c1ccccc1 (stereo not drawn),-,?,-,.,-,.
c1ccc(Cc2nn3c(COc4ccccc4)nnc3s2)cc1,?,5.01µM,-,-,?,-
COc1ccnc(CSC(N)=Nc2cccc(C(F)(F)F)c2)c1,20µM,44.7µM,35.5µM,-66.9,?,-
